# Reference: PubChem BioAssay (Tox21)
# Results filed as inconclusive are left out. A call without a number means that no potency is given here. Activity calls are given as the source filed them. The call rests on the fitted dose curve.
# Target: Peroxisome proliferator-activated receptor delta (Homo sapiens) (UniProt Q03181)
# Assay: qHTS assay to identify small molecule agonists of the peroxisome proliferator-activated receptor delta (PPARd) signaling pathway (AID 743212)
# Details: HEK293H PPARd-UAS-bla, beta-lactamase FRET ratio, 17 h; series mostly up to 62.6 µM
# Description: U.S. Tox21 Program National Center for Advancing Translational Sciences [NCATS] NIH Chemical Genomics Center [NCGC] U.S. Environmental Protection Agency [EPA] National Institutes of Environmental Health Sciences [NIEHS] National Toxicology Program [NTP] U.S. Food and Drug Administration [FDA] Tox21 Assay Overview: The peroxisome proliferator-activated receptors (PPARs) are lipid-activated transcription factors of the nuclear receptor superfamily with three distinct subtypes namely PPAR alpha, PPAR delta (PPARd) and PPAR gamma. All these subtypes heterodimerizes with Retinoid X receptor (RXR) and have different physiological functions. […] To identify the compounds that activate PPAR-delta signaling, GeneBLAzer PPAR delta UAS-bla HEK293H cell line (Invitrogen, Carlsbad, CA, USA) containing a beta-lactamase reporter gene under the control of an Upstream Activator Sequence (UAS) was used to screen the Tox21 compound library.
# Tox21 Assay Protocol Summary: PPARd-bla cells were dispensed at 3000 cells/6uL/well in 1536-well black wall/clear bottom plates using a Multidrop Combi (Thermo Fisher Scientific, Waltham, MA) dispenser. After the assay plates were incubated at 37 C and 5% CO2 for 5 h, 23 nL of compounds dissolved in DMSO, positive controls or DMSO only was transferred to the assay plate by a Pintool station (Kalypsys, San Diego, CA). The assay plates were incubated at 37C for 17 h. After 1 uL of LiveBLAzerTM B/G FRET substrate was added using a Bioraptr Flying Reagent Dispenser (FRD) workstation (Beckman Coulter, Indianapolis, IN, USA), the plates were incubated at room temperature for 2 h, and fluorescence intensity was measured by an Envision plate reader (PerkinElmer, Shelton, CT).
# Chain of Peroxisome proliferator-activated receptor delta (Homo sapiens) (Q03181 whole entry, looked up): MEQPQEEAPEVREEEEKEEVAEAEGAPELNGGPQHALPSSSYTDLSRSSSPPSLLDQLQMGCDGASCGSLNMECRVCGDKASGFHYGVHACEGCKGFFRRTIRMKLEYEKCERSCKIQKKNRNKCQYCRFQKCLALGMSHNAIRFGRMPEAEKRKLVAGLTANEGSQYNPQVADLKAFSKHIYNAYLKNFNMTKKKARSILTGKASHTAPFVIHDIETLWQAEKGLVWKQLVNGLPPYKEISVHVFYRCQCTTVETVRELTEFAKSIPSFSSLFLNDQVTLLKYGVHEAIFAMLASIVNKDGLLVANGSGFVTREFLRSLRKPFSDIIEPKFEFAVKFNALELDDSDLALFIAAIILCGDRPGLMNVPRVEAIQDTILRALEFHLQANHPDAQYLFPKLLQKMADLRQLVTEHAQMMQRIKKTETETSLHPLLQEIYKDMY
SMILES,Potency,activation
C=CCOC(=O)/C=C\C(=O)OCC=C,inactive,–
CC1(C)C2=CCCC(C)(C)[C@]23CC[C@H]1C3,inactive,–
CCCCCCCCCCCC[N+](C)(C)CC(=O)[O-],inactive,–
ON(Cc1ccccc1)Cc1ccccc1,inactive,–
Cc1ccnc2ccccc12,inactive,–
CCCCC(CC)C(=O)OCCOCCOCCOCCOC(=O)C(CC)CCCC (stereo not given),inactive,–
CC(=O)OCC(=O)[C@@]12OC(C)(C)O[C@@H]1C[C@H]1[C@@H]3C[C@H](F)C4=CC(=O)C=C[C@]4(C)[C@@]3(F)[C@@H](O)C[C@@]12C,inactive,–
CCC(C(=O)OCCN(CC)CC)c1ccccc1 (stereo not given),inactive,–
Cc1ccc(S)cc1,inactive,–
CC(C)=CC=O,inactive,–
OC/C(Br)=C(\Br)CO,inactive,–
CN1Cc2cc(C(=O)N3CCC(C4CCNCC4)CC3)ccc2N[C@@H](CC(=O)O)C1=O,inactive,–
CCCCN(CCCC)C(=S)SSC(=S)N(CCCC)CCCC,inactive,–
O=C(O)c1ccc(CO)o1,inactive,–
[O]=[Bi],–,2.74% [at 5.95 µM] (inactive)
C/C(=N/NC(=O)c1ccncc1)C(=O)O,inactive,–
C/C=C/C=C/CCCCCCCO,inactive,–
CC#N,inactive,–
CO/N=C1\CN(c2nc3c(cc2F)c(=O)c(C(=O)O)cn3C2CC2)CC1CN (stereo not given),inactive,–
CC(C)CCCCCCOC(=O)CCCCC(=O)OCCCCCCC(C)C,inactive,–

SMILES,Potency,activation
O=C(CCCCCCC(=O)Nc1ccccc1)NO,inactive,–
CC1=CC(O)CC(C)(C)C1 (stereo not given),inactive,–
CN1CCCN=C1/C=C/c1cccs1,inactive,–
NC(=O)N(O)[C@@H]1C=C[C@H](Oc2cccc(Oc3ccc(F)cc3)c2)C1,inactive,–
O=[N+]([O-])c1cccc(S(=O)(=O)NCCNS(=O)(=O)c2cccc([N+](=O)[O-])c2)c1,inactive,–
CCC1(C)CC(=O)NC1=O (stereo not given),inactive,–
O=C(NCCCN1CCOCC1)c1ccc(Cl)cc1,inactive,–
CC(C)(CCl)c1ccccc1,inactive,–
CO[Si](C)(OC)OC,inactive,–
c1ccc(COCc2ccccc2)cc1,inactive,–
O=C(/C=C/c1ccccc1)OCCCc1ccccc1,inactive,–
CCCCC(CC)CNCC(CC)CCCC (stereo not given),inactive,–
COC(=O)[C@@H]1CC2=CC(=O)CC[C@]2(C)[C@@]23O[C@@H]2C[C@@]2(C)[C@@H](CC[C@@]24CCC(=O)O4)[C@H]13,inactive,–
CCCC(=O)O[C@]1(C(=O)COC(=O)CC)CC[C@H]2[C@@H]3CCC4=CC(=O)CC[C@]4(C)[C@H]3[C@@H](O)C[C@@]21C,inactive,–
O=C(O)c1c(O)c(-c2ccccc2)nc2ccccc12,inactive,–
CCCCC(=O)O[C@]1(C(=O)CO)CC[C@H]2[C@@H]3CCC4=CC(=O)CC[C@]4(C)[C@H]3[C@@H](O)C[C@@]21C,inactive,–
O=Cc1c(Cl)cccc1Cl,inactive,–
CC1=NN(c2ccc(C(=O)O)cc2)C(=O)C1,inactive,–
COc1ccc([C@@H]2Sc3ccccc3NC(=O)[C@@H]2O)cc1,inactive,–
Nc1ccc(Cl)cc1[N+](=O)[O-],inactive,–
